Consider 35 molecules from PubChem BioAssay (NCATS).

Records with an inconclusive call do not appear. Entries that show only a call come without a potency. Active and inactive are the calls of the source. The call rests on the fitted dose curve; in most records, active means well fitted curve in the direction sought with a large enough effect; inconclusive means small, poorly fitted or top-dose-only effect, or another doubt; inactive means no such curve, though single readings can be large; an effect the other way counts as inactive or inconclusive.

Assay [1] addresses Aldehyde dehydrogenase, mitochondrial (Homo sapiens) (UniProt P05091). Kind of assay: qHTS for Inhibitors of the Aldehyde Dehydrogenase Family (ALDH2) Primary screen (AID 2061308). Further: nearly all actives have a fitted effect of over 55% in size. The following applies: ALDH2 enzyme inhibition qHTS, 1536-well; series mostly up to 56 µM.
Assay [2] deals with Retinaldehyde dehydrogenase 3 (Homo sapiens) (UniProt P47895). In words: qHTS for Inhibitors of the Aldehyde Dehydrogenase Family (ALDH1A3) Primary screen (AID 2061315). The note with it: ALDH inhibition qHTS; series mostly up to 56 µM.

For `O=C(NC(c1ccco1)c1cc(Cl)c2cccnc2c1O)c1ccc(F)c(F)c1` (stereo not given), the Potency entry in assay [1] and in assay [2] was “inactive” in each case.

`CCOc1ccc(CCNC(=O)c2cc3sccc3n2CCN2CCN(C)CC2)cc1OCC`: the Potency entry in assay [1] and in assay [2] was “inactive” throughout.

Turning to `COc1ccc(OC)c(-c2nnc3n2N=C(c2c(OC)cccc2OC)CS3)c1`, the Potency entry in assay [1] and in assay [2] was “inactive” in each case.

For the molecule `Cc1cc(NC(=O)Nc2nnc(-c3cccnc3)s2)ccc1Cl`, the Potency entry in assay [1] and in assay [2] was “inactive” in each case.

In the case of `Cc1cc(C)n2ncc(C(=O)Nc3ccc(C#N)cc3)c2n1`, the Potency result in assay [1] and in assay [2] was “inactive” each time.

For `COc1ccc(-c2nnc3n2N=C(c2ccccc2OC)CS3)cc1OC`, the Potency result in assay [1] and in assay [2] was “inactive” in each case.

In the case of `CN(C)CCCCC(=O)Nc1ccc(NC(=S)NC(=O)c2ccc(C(C)(C)C)cc2)cc1`, the Potency result in assay [1] and in assay [2] was “inactive” in each case.

On to `Cc1c(Br)cc(F)c([S+](=O)([O-])N2CCN([S+](=O)([O-])c3ccc4c(c3)OCCO4)CC2)c1F`, for which the Potency entry in assay [1] and in assay [2] was “inactive” in each case.

`N#Cc1ccc(NC(=O)Nc2nnc(-c3ccncc3)s2)cc1`: the Potency result in assay [1] and in assay [2] was “inactive” throughout.

`Cc1cc(N[S+](=O)([O-])c2ccc(NC(=O)Cc3ccc(F)c(F)c3)cc2)no1`: the Potency entry in assay [1] and in assay [2] was “inactive” throughout.

Turning to `NC1(C(=O)NC(CCO)c2ccc(Cl)cc2)CCN(c2ncnc3[nH]ccc23)CC1` (stereo not given), the Potency result in assay [1] and in assay [2] was “inactive” each time.

As to `CC(=O)c1cc2c(s1)c1cnn(Cc3ccccc3F)c(=O)c1n2C`, the Potency entry in assay [1] and in assay [2] was “inactive” in each case.

For `Oc1c(CN2CCCCC2)cc(COCc2ccccc2)c2cccnc12`, the Potency entry in assay [1] and in assay [2] was “inactive” in each case.

Take `N#Cc1nc(Nc2cc(Cl)cc(Cl)c2)nc(NC2CCCC2)n1`: the Potency result in assay [1] and in assay [2] was “inactive” in each case.

Regarding `Nc1ncnc2c1C(c1ccccc1)c1c(ccc3ccccc13)O2` (stereo not given), the Potency result in assay [1] and in assay [2] was “inactive” throughout.

`Cc1cccc(-c2csc(N3CCC(C(N)=O)CC3)n2)c1`: the Potency entry in assay [1] and in assay [2] was “inactive” throughout.

On to `CC(C)c1ccc(NC(=O)c2cccs2)c(-c2nc3ccccc3[nH]c2=O)c1`, for which the Potency entry in assay [1] and in assay [2] was “inactive” in each case.

Consider `O=C(CN1C(=O)N/C(=C\c2cccn2-c2cccc(C(=O)O)c2)C1=O)Nc1ccccc1F`, for which the Potency entry in assay [1] and in assay [2] was “inactive” each time.

Consider `N#Cc1cc(NC(=O)Nc2nnc(-c3ccncc3)s2)ccc1Br`, for which the Potency entry in assay [1] and in assay [2] was “inactive” each time.

`Oc1ccc(/C=C/c2c(F)cccc2F)c2cccnc12`: the Potency result in assay [1] and in assay [2] was “inactive” in each case.

With `Cc1cc(C)nc(NC(=S)N2CCN(c3cnccn3)CC2)c1`, the Potency result in assay [1] and in assay [2] was “inactive” each time.

For `CN(C)CCOC(C)(c1ccccc1)c1ccc(Cl)cc1` (stereo not given), the Potency result in assay [1] and in assay [2] was “inactive” throughout.

As for `Cc1nc(Nc2nc3ccccc3o2)nc2c1CCCC2`, the Potency entry in assay [1] and in assay [2] was “inactive” throughout.

For the molecule `O=C1CCCC2=C1C(c1[nH]ncc1Cl)N=C(Nc1nc3cc([S+](=O)([O-])N4CCOCC4)ccc3o1)N2` (stereo not given), the Potency entry in assay [1] and in assay [2] was “inactive” throughout.

On to `O=S(=O)(c1ccc2c(c1)OCCO2)N1CCN(S(=O)(=O)c2ccc(Br)cc2F)CC1`, for which the Potency result in assay [1] and in assay [2] was “inactive” in each case.

For `COc1ccc(C2Nc3ccccc3C(=O)N2Cc2ccco2)cc1COc1c(C)cc(NC(C)=O)cc1C` (stereo not given), the Potency entry in assay [1] and in assay [2] was “inactive” throughout.

On to `O=C(Nc1ccc(Cl)c(Cl)c1)Nc1nnc(-c2cccnc2)s1`, for which the Potency result in assay [1] and in assay [2] was “inactive” each time.

Take `CCn1cnc2c(Nc3cc(F)cc(F)c3)nc(C(=O)COc3c(F)c(F)cc(F)c3F)nc21`: the Potency result in assay [1] and in assay [2] was “inactive” in each case.

With `CC(C)(C)N=Cc1c(-c2ccccc2)no[n+]1[O-]`, the Potency result in assay [1] and in assay [2] was “inactive” in each case.

With `CCNC(=O)C1CCC(C(=O)Nc2ccc([S+](=O)([O-])Nc3nccs3)cc2)CC1` (stereo not given), the Potency result in assay [1] and in assay [2] was “inactive” in each case.

As to `NC(=O)c1c(NC(=O)c2ccncn2)sc2c1CCCC2`, the Potency entry in assay [1] and in assay [2] was “inactive” throughout.

`CCC(Nc1ncnc2ccc(-c3c(C)noc3C)cc12)c1ccccc1` (stereo not given): the Potency entry in assay [1] and in assay [2] was “inactive” in each case.

Regarding `Cc1cc2c(s1)c1cnn(Cc3cccc([N+](=O)[O-])c3)c(=O)c1n2C`, the Potency entry in assay [1] and in assay [2] was “inactive” throughout.

Consider `O=S1(=O)N=C(Oc2ccccc2C(F)(F)F)c2ccccc21`, for which the Potency result in assay [1] and in assay [2] was “inactive” in each case.

With `Cc1cc2c(s1)c1cnn(Cc3ccccc3)c(=O)c1n2C`, the Potency result in assay [1] and in assay [2] was “inactive” throughout.
